Data published in the supplement of paper PMC3334620.
In all, about 33,000 sequences were measured (“E-score (-0.5 to 0.5)”: median about -0.012, highest 2% from about 0.29 on). Many of the other results were omitted from the sample, so the highest values are more common in it than they were.

target: T1, Ybr033w (UniProt P38073); experiment: PBM E-score (8-mer binding enrichment) (E-score (-0.5 to 0.5)); higher = stronger / more preferred TF binding; details: protein concentration: 200 nM; construct: GST-full length
T1 sequence: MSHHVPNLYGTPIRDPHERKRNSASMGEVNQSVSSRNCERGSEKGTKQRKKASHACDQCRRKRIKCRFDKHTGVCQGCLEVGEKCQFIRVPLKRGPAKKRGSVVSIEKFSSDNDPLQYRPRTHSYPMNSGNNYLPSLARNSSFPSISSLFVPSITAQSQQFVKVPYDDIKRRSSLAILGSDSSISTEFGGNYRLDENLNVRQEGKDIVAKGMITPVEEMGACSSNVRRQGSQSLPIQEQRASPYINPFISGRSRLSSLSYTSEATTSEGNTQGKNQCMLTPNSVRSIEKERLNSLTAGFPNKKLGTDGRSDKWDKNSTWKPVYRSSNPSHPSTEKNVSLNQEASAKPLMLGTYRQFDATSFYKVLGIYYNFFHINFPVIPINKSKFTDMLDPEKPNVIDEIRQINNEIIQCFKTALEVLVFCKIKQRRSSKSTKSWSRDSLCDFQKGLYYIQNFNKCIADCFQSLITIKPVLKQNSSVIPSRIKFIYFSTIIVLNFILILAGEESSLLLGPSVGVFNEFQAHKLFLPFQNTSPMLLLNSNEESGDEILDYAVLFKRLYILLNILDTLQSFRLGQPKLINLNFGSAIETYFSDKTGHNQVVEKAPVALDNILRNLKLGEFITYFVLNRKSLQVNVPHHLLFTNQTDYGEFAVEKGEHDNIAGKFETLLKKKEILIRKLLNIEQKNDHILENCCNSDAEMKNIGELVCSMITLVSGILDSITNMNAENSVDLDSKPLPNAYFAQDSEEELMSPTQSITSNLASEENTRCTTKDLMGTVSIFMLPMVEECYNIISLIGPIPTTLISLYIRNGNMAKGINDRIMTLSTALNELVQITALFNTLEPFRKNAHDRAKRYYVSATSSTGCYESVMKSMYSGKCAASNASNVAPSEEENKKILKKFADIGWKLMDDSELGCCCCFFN
Protocol: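 Universal 'all 10-mer' protein binding microarrays (Agilent AMADID 015681) probed with GST-tagged S. cerevisiae TFs (full-length or DBD) made by in vitro transcription/translation (PURExpress), about 100-200 nM. Bound TF was detected with fluorescent anti-GST. Each ungapped 8-mer (which stands for itself and its reverse complement) is scored by the PBM enrichment score (E-score), a modified Wilcoxon-Mann-Whitney statistic from -0.5 to +0.5, computed with the Universal PBM Analysis Suite. Scale: above 0.35 generally sequence-specific binding.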

Sequence	PBM E-score
AGCACTAT	0.0398
GACCTATA	0.189
TAAAGGAA	0.162
AATATTGG	0.047
GCTATTAC	-0.0504
AATATTCA	0.226
CGACAAAC	0.0224
TCCAACGA	-0.0709
ACAAATAT	0.287
GCAAAACA	0.0364
GACTTATA	0.293
CCGGAAGA	0.404
GGTCCGAA	-0.0173
AGTATAAA	0.266
ATAAATAT	0.396
CAATTATC	0.365
AGTGGACA	0.0894
AATATTAT	0.335
AATTACGA	0.277
GTTAATTA	0.266
GACGGTTA	-0.192
TAGATCTA	0.19

Sequence	PBM E-score
AGATTAAT	0.284
ATTATATA	0.297
ATTACAGA	0.141
AATTATAA	0.253
TCATAAGA	0.114
TTAATTAA	0.241
GACAGCAC	-0.00022
CAAGTTAA	0.068
AGACAGGA	0.246
CGTTCTGC	0.0161
ACATCAGG	0.038
AGTGGAAA	0.146
ATATGATA	0.347
AAATATCA	0.252
CCTACTTC	-0.0544
GGCCATTA	0.0667
AACACAAC	0.116
CATGAGGA	0.0386
TATTAAAA	0.312
AGTATTCC	0.161
TATTTCGA	0.357
TAATACTA	0.362

Sequence	PBM E-score
ATACAAAG	0.298
TCCCACGA	0.0793
CTTCTTCC	0.0741
ATTCTTCC	0.471
CCGCGTGC	-0.231
AAAATAAG	0.207
GATAAAAC	0.323
CGAATATA	0.156
ATGCCTAC	-0.0813
AACATACA	0.179
GAACAAAC	0.345
AGATCTTC	0.137
ACCGGCCA	-0.314
CCGAATAA	0.293
ACCAATAA	0.107
AGCCCAAT	-0.125
ATATTTAG	0.321
GAACTTCC	0.16
AACTGCTT	0.0101
AACCTCGG	0.0447
CGTGGAAA	0.182
GAATTTAA	0.0723

Sequence	PBM E-score
CTGCTAAG	-0.132
AGGAATAC	-0.131
ATACCTAT	0.102
CGGACACA	-0.152
GAGCTCAC	-0.27
AAGCGCAT	-0.0621
GTCAAGAA	0.146
TAAAATTA	0.288
ATCCGGGG	0.181
ATTTTCTC	0.201
GAAATTGC	0.0471
AAATATCT	0.295
ATCTTTTA	0.236
ACCTTTAA	0.126
CCTTGTTC	-0.124
CATTATTA	0.243
TAGGCTGA	-0.0515
ACTTATAG	0.0878
GATGCTAC	0.0488
ATTAATCA	0.26
